Here are results for 60 compounds from ChEMBL document CHEMBL3988442, “University of Dundee, Small-Polar-MMV Screening Library” (2021).

The campaign covered roughly 69,000 compounds. About 1,000 (1.4%) showed an effect of 50% or more. The sample as a whole holds a higher share of strong results than the screen did.

The assay has as its system Leishmania donovani. The assay can be described thus: Leishmania intramacrophage assay. The format is functional, organism-based. Also on record: scale not given: in the data most compounds retested in dose-response had high values.

For `Cc1cnn(C2CN(CCOc3cccc(C#N)c3)C2)c1`, where the note is “30.3 µM, […]”, the “Percent Effect” value was found to be 0.4339%.
On the same count and under the same terms, the figure for `COc1ccc(C2CCCN2c2ccnc(C)c2Cl)c(OC)c1` (stereo not given) is 54.95%; for `COc1ccc(C2CCCN2c2cnccn2)c(OC)c1` (stereo not given) it is 20.05%.
Still for that read-out and setting: the figure for `COc1ccc(C2CCCN2c2nnc(C)s2)c(OC)c1` (stereo not given) is 1.461%; for `CCOc1ccc(NC(=O)N2CCC(n3cncn3)CC2)cc1Cl` it is -3.205%.
On the same count and under the same terms, the figure for `COCCCn1ccc(NC(=O)NCCCn2ccnc2)n1` is 2.018%; for `COc1cc(CNCCn2ccnc2)cc2c1OCO2.Cl` it is 27.41%.
In the case of `CCOc1ccc(CNCCCn2ccnc2)cc1Br`, under “30 µM, 30.03 µM”, the “Percent Effect” value amounted to 80.37%.
Regarding `CCOc1cc(CNCCCn2ccnc2)cc(Cl)c1OCC`, the “Percent Effect” value (30.3 µM, […]) is given as 81.44%.
On to `COc1ccc(C(=O)NCCCn2ccnc2)c(OC)n1`, for which the “Percent Effect” value (30 µM, 30.03 µM) is 10.91%.
For the compound `CCOc1ccc(CNCCCn2ccnc2)cc1OC`, the “Percent Effect” value (30.3 µM, […]) is on record as 3.86%.
On the same count and under the same terms, the figure for `CCOc1cc(CNCCCn2ccnc2)cc(Cl)c1OC` is 37.96%.
Still for that read-out and setting: for `CCOc1ccc(CNCCCn2ccnc2)cc1Cl.Cl.Cl` the value was 68.16%; for `CN(C)C(=O)COCc1nn(C)c2c1CCN(Cc1ccco1)C2.O=C(O)C(F)(F)F`, 23.44%; for `O=C(NCC(F)F)c1ccc(S(=O)(=O)N2CCCC(O)C2)cc1` (stereo not given), 15.51%.
The same measure, in the same setting: for `CN(C)Cc1ccc(C(=O)N2CCCC(n3cccn3)C2)cc1` (stereo not given) the value was -1.565%.
As to `Cc1nn(C)c(N(C)C)c1CNC1CCc2c(Cl)cccc21.Cl` (stereo not given), the “Percent Effect” value (30 µM) came out at 34.54%.
`O=C([C@@H](O)Cc1ccccc1)N1CCCn2cncc2C1`: the “Percent Effect” value (30.3 µM, […]) came out at 13.9%.
Still for that read-out and setting: the figure for `Cn1ccc(C(=O)Nc2nc(-c3ccc4c(c3)CCO4)cs2)cc1=O` is 32.33%; for `O=C(O)C(F)(F)F.O=C(c1cc(C2CC2)on1)N1C[C@@H]2COC[C@]2(COc2cccnc2)C1` it is 50.64%; for `O=C(O)C(F)(F)F.O=C(c1ccc(F)cc1)N1C[C@@H]2COC[C@]2(COc2cccnc2)C1` it is 16.14%.
The same measure, in the same setting: the figure for `O=C(COc1ccccc1)N1C[C@@H]2COC[C@]2(COc2cccnc2)C1.O=C(O)C(F)(F)F` is 29.31%; for `CC(C)(C)c1cc(CN2C[C@H]3CC[C@@H]2CN(Cc2ccccn2)C3)n[nH]1` it is 4.97%; for `CC(C)N(C)S(=O)(=O)N(Cc1cccs1)CC1CCCO1` (stereo not given) it is -50.49%.
On the same count and under the same terms, the figure for `CC(C)c1cc(NCc2csc(C(C)C)n2)nc(N)n1` is 50.61%; for `CC(C)c1nc(CNc2ccc(CNS(C)(=O)=O)cc2)cs1` it is 21.12%; for `CC(C)c1cc(NCc2csc(N(C)C)n2)nc(N)n1` it is 41.43%.
With `O=C(O)C(F)(F)F.O=C(c1ccco1)N1CCCC2(CCN(c3nncs3)C2)C1` (stereo not given), the “Percent Effect” value (30.3 µM, […]) is recorded as 36.42%.
On to `Cn1cc(CN2CCC3(CCCN(Cc4ccccn4)C3)CC2)cn1`, for which the “Percent Effect” value (30 µM, 30.03 µM) is reported as 51.96%.
With `Cn1cc(CN2CCCC23CCN(C(=O)c2ccccn2)CC3)cn1.O=C(O)C(F)(F)F`, the “Percent Effect” value (30.3 µM, […]) is given as -2.86%.
As to `Cn1cc(CN2CCCC3(CCN(C(=O)c4ccccn4)C3)C2)cn1.O=C(O)C(F)(F)F.O=C(O)C(F)(F)F.O=C(O)C(F)(F)F` (stereo not given), the “Percent Effect” value (30.3 µM, […]) is given as 77.43%.
On the same count and under the same terms, for `Cc1cccc(CN2CCC3(CCCN(Cc4cnn(C)c4)C3)C2)n1.O=C(O)C(F)(F)F.O=C(O)C(F)(F)F` (stereo not given) the value was 37.49%.
The same measure, in the same setting: the figure for `Cn1cc(CN2CCCC3(CCN(C(=O)c4cnccn4)C3)C2)cn1.O=C(O)C(F)(F)F.O=C(O)C(F)(F)F` (stereo not given) is 26.24%; for `Cn1cc(CN2CCC3(CC2)CCN(Cc2ccccn2)CC3)cn1` it is -5.313%.
The same measure, in the same setting: for `O=C(O)C(F)(F)F.O=C(c1ccccn1)N1CCC2(CCCN(c3nncs3)C2)C1` (stereo not given) the value was 54.23%; for `Cc1cnc(C(=O)N2CCC3(CCCN(c4nncs4)C3)C2)cn1` (stereo not given), 29.83%.
Consider `CCOc1ccc(NC(=O)N(C)Cc2cnn(C)c2)c(C)c1`, for which the “Percent Effect” value (30.3 µM, […]) came out at 28.5%.
As for `CC(C)N1CCO[C@H]2CN(C(=O)c3ccoc3)C[C@H]21.O=C(O)C(F)(F)F`, the “Percent Effect” value (30 µM, 30.03 µM) was -20.99%.
Still for that read-out and setting: for `Cn1cnc2c1C(COCc1cccnc1)N(Cc1ccccn1)CC2` (stereo not given) the value was 6.459%.
For the compound `CC(C)(C)c1n[nH]c(C2CN(Cc3nnc(C4CCC4)o3)CCO2)n1` (stereo not given), the “Percent Effect” value (30 µM) turned out to be 11.21%.
For `CCN(C)c1ncnc2c1CCN(Cc1ccncc1)CC2.O=C(O)C(F)(F)F.O=C(O)C(F)(F)F.O=C(O)C(F)(F)F`, the “Percent Effect” value (30.3 µM, […]) came out at 31.79%.
On the same count and under the same terms, the figure for `CCn1cc(CN(C)S(=O)(=O)c2ccccc2)cn1` is 11.15%; for `CCn1cc(CN(C)S(=O)(=O)c2cnn(C)c2)cn1` it is 50.44%.
Turning to `CCn1cc(CN(C)S(=O)(=O)c2ccc(Cl)cc2)cn1`, the “Percent Effect” value (30 µM, 30.03 µM) amounted to 2.361%.
As to `C[C@@H]1CN(Cc2ccoc2)C[C@]12CCN(CC(=O)N(C)C)C2=O.O=C(O)C(F)(F)F`, where the note is “30.3 µM, […]”, the “Percent Effect” value was found to be 1.993%.
On the same count and under the same terms, the figure for `NC(=O)c1ccnc(N2CCCC(CO)(Cc3ccc(F)cc3)C2)c1` (stereo not given) is 16.75%; for `O=S(=O)(CCCN1CCOC(Cn2cccn2)C1)c1ccccc1` (stereo not given) it is 8.687%; for `Cc1noc([C@H]2COC[C@H]3CN(C(=O)Cc4cccc(F)c4)C[C@H]32)n1` it is 29.86%.
Regarding `Cc1noc(C)c1CN(C)C(=O)c1ccc(NC2CC2)nc1`, the “Percent Effect” value (30 µM, 30.03 µM) was 24.65%.
For `Cc1noc(C)c1CN(C)C(=O)c1cnc(C2CC2)nc1O`, under “30.3 µM, […]”, the “Percent Effect” value stood at 65.78%.
Turning to `Cc1noc(C)c1CN(C)C(=O)c1ccc(O)nc1`, the “Percent Effect” value (30 µM) is 24.33%.
Turning to `CCOC(=O)N1C[C@H]2CC[C@@H]1CN(Cc1ccccc1)C2`, the “Percent Effect” value (30.3 µM, […]) was found to be 27.53%.
As to `O=C(CSc1ccncc1)N1C[C@H]2CC[C@@H]1CN(Cc1cccnc1)C2`, the “Percent Effect” value (30 µM, 30.03 µM) is reported as 35.98%.
In the case of `O=C(CSc1ccccc1)N1C[C@H]2CC[C@@H]1CN(Cc1ccncc1)C2`, the “Percent Effect” value (30.3 µM, […]) was 14.29%.
As to `CSCC(=O)N1C[C@H]2CC[C@@H]1CN(Cc1ccccc1)C2`, the “Percent Effect” value (30 µM, 30.03 µM) came to 50.94%.
As to `O=C(CC(F)(F)F)N1C[C@H]2CC[C@@H]1CN(Cc1ccccc1)C2`, the “Percent Effect” value (30.3 µM, […]) was determined as 17.26%.
For the compound `O=C(CSc1ncccn1)N1C[C@H]2CC[C@@H]1CN(Cc1ccncc1)C2`, the “Percent Effect” value (30 µM, 30.03 µM) was 54.88%.
On to `[O-][S+](Cc1c(F)cccc1Cl)Cc1nnnn1C1CC1` (stereo not given), for which the “Percent Effect” value (30.3 µM, […]) was -31.87%.
Consider `COCCC(C)NC(=O)c1cc(Br)c2c(c1)OCCO2` (stereo not given), for which, for the setting “30 µM”, the “Percent Effect” value was found to be 12.78%.
`Cc1nc(COc2cccc(C#N)c2)no1`: where the note is “30 µM, 30.03 µM”, the “Percent Effect” value is on record as -12.6%.
